# Only some compounds are listed: those with a hit (about 3% of all), similar ones and a draw of the others.
# SENP8 block-1 – human SENP8 protease inhibitors, primary screen, biochemical, fluorescence, Nedd8 protein substrate, uHTS | Sentrin-specific protease 8 (Homo sapiens), Q96LD8 | recombinant SENP8 | inhibition, % at 20 µM | actives 0.64% (n = 360,000) | AID 602440, 2012; in the data active = inhibition mostly above about 40%, no sharp cut-off; inactive = mostly below about 27%
# Target sequence (Q96LD8 whole entry, looked up): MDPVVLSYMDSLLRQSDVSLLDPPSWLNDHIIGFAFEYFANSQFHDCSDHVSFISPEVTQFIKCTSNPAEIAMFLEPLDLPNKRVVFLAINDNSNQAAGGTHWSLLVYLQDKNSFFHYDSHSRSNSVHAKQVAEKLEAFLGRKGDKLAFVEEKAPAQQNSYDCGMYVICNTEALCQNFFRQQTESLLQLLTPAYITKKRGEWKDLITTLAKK
# SENP6 block – SENP6 protease inhibitors, primary screen, biochemical, luminescence, uHTS. Sentrin-specific protease 6 (Homo sapiens), Q9GZR1. Recombinant SENP6 catalytic domain, aminoluciferin luminescence. inhibition, % at 10 µM. actives 1.8% (n = 330,000). AID 2599, 2010;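 active = inhibition above about 50% at the single tested dose, limit read from the data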;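 also: plate controls were DMSO wells with enzyme for no effect and DMSO wells lacking enzyme for full effect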
# TRAIL sens C8 – viability loss with TRAIL in NB7+C8 cells, primary screen, TRAIL sensitizer project, cell-based, ATPlite luminescence | inhibition (viability loss, TRAIL sensitization), % at 10 µM | actives 1% (n = 360,000) | AID 624354, 2012;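 active = compounds causing at least 50% loss of cell viability in the single-dose screen, relative to plate controls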
# SENP8 block-2 – SENP8 protease inhibitors, primary screen, biochemical, luminescence; Sentrin-specific protease 8 (Homo sapiens), Q96LD8; purified SENP8, Z-RLRGG-aminoluciferin cleavage; inhibition, % at 10 µM; actives 1.2% (n = 330,000); AID 2540, 2010; in the data active = inhibition above about 50%
# PPC-1+TRAIL kill – compounds killing PPC-1 cancer cells with TRAIL present, primary screen, TRAIL potentiator project, ATPLite luminescence, uHTS; actives 0.41% (n = 220,000); cell killing (% activity), % at 4 µM or 5 µM; PPC-1 cells + TRAIL, ATPLite viability luminescence;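 active = cell killing above 50% in the first pass at 4 µM, then a duplicate retest at 5 µM averaging 50% or more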;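 also: plate controls were cells with TRAIL plus DMSO for no effect and medium-only wells lacking cells for full effect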
# SENP7 block – SENP7 protease inhibitors, primary screen, biochemical, luminescence, uHTS | Sentrin-specific protease 7 (Homo sapiens), Q9BQF6 | recombinant SENP7, Z-RLRGG-aminoluciferin luminescence, 40 min | inhibition, % at 5 µM | actives 1.5% (n = 330,000) | AID 434973, 2010;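 active = inhibition above about 50% at the single test dose, limit read from the data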;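 also: plate controls were DMSO with enzyme for no effect and no enzyme buffer wells for full effect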
# SENP8 confirm – SENP8 protease inhibitors, retest, confirmation, biochemical, luminescence, single concentration | AID 488912, 2010 | actives 40% (n = 6,200) | Recombinant SENP8, Z-RLRGG-aminoluciferin luminescence, 60 min | inhibition, % at 12.5 µM | shares compounds with SENP7 block;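 active = mean inhibition across replicates above about 50%, limit read from the data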
# SENP6 conf – SENP6 protease inhibitors, confirmation, biochemical, luminescence, single concentration. shares compounds with SENP7 block. recombinant SENP6, Z-RLRGG-aminoluciferin luminescence. inhibition, % at 12.5 µM. actives 58% (n = 6,200)
# SENP7 confirm – SENP7 protease inhibitors, retest, confirmation, biochemical, luminescence, single concentration; shares compounds with SENP7 block; recombinant SENP7, Z-RLRGG-aminoluciferin luminescence, 40 min; inhibition, % at 12.5 µM; actives 69% (n = 6,200)
# Casp3 SENP sel – caspase-3 protease inhibitors, confirmation, selectivity assay for SENP inhibitor project, biochemical, single concentration. shares compounds with SENP7 block. purified caspase-3, Z-DEVD-aminoluciferin luminescence, 60 min. inhibition, % at 12.5 µM. actives 60% (n = 6,200). AID 488918, 2010;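 active = mean inhibition above about 50%, limit read from the data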;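 also: plate controls were enzyme with DMSO for no effect and wells without caspase-3 for full effect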
# Target sequence (P42574 28-227 limits assumed): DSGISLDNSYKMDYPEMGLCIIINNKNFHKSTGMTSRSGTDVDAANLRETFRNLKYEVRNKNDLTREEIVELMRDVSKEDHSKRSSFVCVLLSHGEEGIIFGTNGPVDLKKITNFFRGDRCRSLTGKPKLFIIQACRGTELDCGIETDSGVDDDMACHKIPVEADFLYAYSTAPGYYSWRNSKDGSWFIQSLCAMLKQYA
# SENP luc ctr – interferes with luciferase luminescence in SENP counter-screen. inhibition, % at 12.5 µM. actives 39% (n = 6,200). Pre-incubated SENP8/Z-RLRGG-aminoluciferin, luciferase luminescence interference. AID 488919. shares compounds with SENP7 block;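 active = mean inhibition above about 50% when retested at one dose, limit read from the data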;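 also: plate controls were DMSO wells with completed reaction for no effect and substrate without enzyme for full effect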
# * hit, by the source's call; i = inactive; . = no result given.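 The calls were made as follows, unless noted: active = mean inhibition above about 50% in the one-dose retest (limit read from the data); inactive = the rest.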
SMILES,SENP8 block-1,SENP6 block,TRAIL sens C8,SENP8 block-2,PPC-1+TRAIL kill,SENP7 block,SENP8 confirm,SENP6 conf,SENP7 confirm,Casp3 SENP sel,SENP luc ctr
Cc1ccc(C(=O)COC(=O)COc2ccccc2O)cc1C,27,-9,-3,-22,.,-16,.,.,.,.,.
O=C(O/N=C1/CCCc2occc21)c1ccccc1,25,89*,13,84*,1,95*,-20,84*,98*,92*,54*
Cc1ccc(C(=O)Nc2nc(C)c(C)s2)o1,-49,74*,9,58*,1,79*,7,72*,92*,91*,75*
CCc1ccc(OCc2nc(-c3ccccn3)no2)c(Br)c1,-2,93*,55*,90*,20,91*,95*,96*,101*,87*,79*
CCN(CC)c1ccc(Nc2nc(-c3cccnc3)cs2)cc1,16,62*,-12,57*,.,11,56*,52*,88*,47,22
CC(=O)Nc1ccc(N/C=C/C(=O)c2ccco2)cc1,-51,11,5,2,13,-1,.,.,.,.,.
O=C(Nc1cc(Cl)ccc1N1CCOCC1)c1ccc(Br)o1,-8,1,-9,-2,.,7,.,.,.,.,.
COc1cc(/C=C(/C#N)c2nc3ccccc3[nH]2)ccc1OC(=O)c1ccco1,-296,84*,26,78*,10,70*,52*,70*,99*,84*,37
COC(=O)c1ccc(NC(=O)Nc2ccc(OC)cc2)cc1,7,-21,0,-16,9,-11,.,.,.,.,.
CCN(C(=O)COC(=O)c1cccc(S(=O)(=O)N2CCOCC2)c1)C1CCS(=O)(=O)C1 (stereo unspecified),12,3,9,0,.,2,.,.,.,.,.
O=S1(=O)CCOC[C@H](c2ccccc2)N1Cc1ccccc1F,17,-1,-13,1,.,-12,.,.,.,.,.
N/C(=N\OC(=O)c1ccccc1[N+](=O)[O-])c1ccccn1,-2,54*,26,42,.,61*,65*,61*,-7,86*,66*
COc1ccc(CCNC(=O)CCNS(=O)(=O)c2cccc3nonc23)cc1OC,0,-11,3,-1,17,80*,0,7,8,2,1
COC(=O)c1ccc2c(c1O)C(=O)c1ccccc1C2=O,27,71*,37,44,7,44,41,55*,66*,74*,10
Cc1ccccc1/C=C\c1nc2ccccc2c(=O)[nH]1,-74,76*,35,69*,32,85*,15,24,62*,25,-4
COc1ccc(Nc2nc(-c3cccnc3)cs2)c(OC)c1,7,12,3,-9,.,-18,.,.,.,.,.

# Screens from PubChem BioAssay.
